Source: PubChem BioAssay
Activity calls are given as the source filed them.

What was measured:
[1] = binders of probe aFSTL3 on microarray, primary screen, stem cell growth factor project, biochemical, small-molecule microarray, fluorescence 635/667 (AID 1064); settings: higher = more signal;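 also: measures binding of the biotinylated anti-FSTL3 antibody to printed compounds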
[2] = binders from COS7 lysate, DM2A8 probe, primary screen, torsin A project, cell lysate, small-molecule microarray, fluorescence 635/667 (AID 1065); settings: higher = more signal, COS7 lysate expressing mutant human TOR1A
[3] = binders of probe aFGF2 on microarray, primary screen, stem cell growth factor project, biochemical, small-molecule microarray, fluorescence 635/667 (AID 1067); settings: higher = more signal;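 also: measures binding of biotinylated aFGF2 protein to printed compounds on slides; z-score merges feature fluorescence and signal-to-noise across triplicate slides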
[4] = binders of probe aFGF10 on microarray, primary screen, stem cell growth factor project, biochemical, small-molecule microarray, fluorescence 635/667 (AID 1071); settings: higher = more signal;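 also: score merges 667 nm spot intensity and signal to noise from triplicate slides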
[5] = target: Neurogenic locus notch homolog protein 2 (Homo sapiens) (UniProt Q04721); experiment: Notch2 binders on small-molecule microarrays, primary screen, biochemical, small-molecule microarray, 635 nm fluorescence, stem cell growth factors (AID 1073); settings: Notch2 binding, higher = more signal
Chain of Neurogenic locus notch homolog protein 2 (Homo sapiens) (Q04721 whole entry, looked up, canonical isoform): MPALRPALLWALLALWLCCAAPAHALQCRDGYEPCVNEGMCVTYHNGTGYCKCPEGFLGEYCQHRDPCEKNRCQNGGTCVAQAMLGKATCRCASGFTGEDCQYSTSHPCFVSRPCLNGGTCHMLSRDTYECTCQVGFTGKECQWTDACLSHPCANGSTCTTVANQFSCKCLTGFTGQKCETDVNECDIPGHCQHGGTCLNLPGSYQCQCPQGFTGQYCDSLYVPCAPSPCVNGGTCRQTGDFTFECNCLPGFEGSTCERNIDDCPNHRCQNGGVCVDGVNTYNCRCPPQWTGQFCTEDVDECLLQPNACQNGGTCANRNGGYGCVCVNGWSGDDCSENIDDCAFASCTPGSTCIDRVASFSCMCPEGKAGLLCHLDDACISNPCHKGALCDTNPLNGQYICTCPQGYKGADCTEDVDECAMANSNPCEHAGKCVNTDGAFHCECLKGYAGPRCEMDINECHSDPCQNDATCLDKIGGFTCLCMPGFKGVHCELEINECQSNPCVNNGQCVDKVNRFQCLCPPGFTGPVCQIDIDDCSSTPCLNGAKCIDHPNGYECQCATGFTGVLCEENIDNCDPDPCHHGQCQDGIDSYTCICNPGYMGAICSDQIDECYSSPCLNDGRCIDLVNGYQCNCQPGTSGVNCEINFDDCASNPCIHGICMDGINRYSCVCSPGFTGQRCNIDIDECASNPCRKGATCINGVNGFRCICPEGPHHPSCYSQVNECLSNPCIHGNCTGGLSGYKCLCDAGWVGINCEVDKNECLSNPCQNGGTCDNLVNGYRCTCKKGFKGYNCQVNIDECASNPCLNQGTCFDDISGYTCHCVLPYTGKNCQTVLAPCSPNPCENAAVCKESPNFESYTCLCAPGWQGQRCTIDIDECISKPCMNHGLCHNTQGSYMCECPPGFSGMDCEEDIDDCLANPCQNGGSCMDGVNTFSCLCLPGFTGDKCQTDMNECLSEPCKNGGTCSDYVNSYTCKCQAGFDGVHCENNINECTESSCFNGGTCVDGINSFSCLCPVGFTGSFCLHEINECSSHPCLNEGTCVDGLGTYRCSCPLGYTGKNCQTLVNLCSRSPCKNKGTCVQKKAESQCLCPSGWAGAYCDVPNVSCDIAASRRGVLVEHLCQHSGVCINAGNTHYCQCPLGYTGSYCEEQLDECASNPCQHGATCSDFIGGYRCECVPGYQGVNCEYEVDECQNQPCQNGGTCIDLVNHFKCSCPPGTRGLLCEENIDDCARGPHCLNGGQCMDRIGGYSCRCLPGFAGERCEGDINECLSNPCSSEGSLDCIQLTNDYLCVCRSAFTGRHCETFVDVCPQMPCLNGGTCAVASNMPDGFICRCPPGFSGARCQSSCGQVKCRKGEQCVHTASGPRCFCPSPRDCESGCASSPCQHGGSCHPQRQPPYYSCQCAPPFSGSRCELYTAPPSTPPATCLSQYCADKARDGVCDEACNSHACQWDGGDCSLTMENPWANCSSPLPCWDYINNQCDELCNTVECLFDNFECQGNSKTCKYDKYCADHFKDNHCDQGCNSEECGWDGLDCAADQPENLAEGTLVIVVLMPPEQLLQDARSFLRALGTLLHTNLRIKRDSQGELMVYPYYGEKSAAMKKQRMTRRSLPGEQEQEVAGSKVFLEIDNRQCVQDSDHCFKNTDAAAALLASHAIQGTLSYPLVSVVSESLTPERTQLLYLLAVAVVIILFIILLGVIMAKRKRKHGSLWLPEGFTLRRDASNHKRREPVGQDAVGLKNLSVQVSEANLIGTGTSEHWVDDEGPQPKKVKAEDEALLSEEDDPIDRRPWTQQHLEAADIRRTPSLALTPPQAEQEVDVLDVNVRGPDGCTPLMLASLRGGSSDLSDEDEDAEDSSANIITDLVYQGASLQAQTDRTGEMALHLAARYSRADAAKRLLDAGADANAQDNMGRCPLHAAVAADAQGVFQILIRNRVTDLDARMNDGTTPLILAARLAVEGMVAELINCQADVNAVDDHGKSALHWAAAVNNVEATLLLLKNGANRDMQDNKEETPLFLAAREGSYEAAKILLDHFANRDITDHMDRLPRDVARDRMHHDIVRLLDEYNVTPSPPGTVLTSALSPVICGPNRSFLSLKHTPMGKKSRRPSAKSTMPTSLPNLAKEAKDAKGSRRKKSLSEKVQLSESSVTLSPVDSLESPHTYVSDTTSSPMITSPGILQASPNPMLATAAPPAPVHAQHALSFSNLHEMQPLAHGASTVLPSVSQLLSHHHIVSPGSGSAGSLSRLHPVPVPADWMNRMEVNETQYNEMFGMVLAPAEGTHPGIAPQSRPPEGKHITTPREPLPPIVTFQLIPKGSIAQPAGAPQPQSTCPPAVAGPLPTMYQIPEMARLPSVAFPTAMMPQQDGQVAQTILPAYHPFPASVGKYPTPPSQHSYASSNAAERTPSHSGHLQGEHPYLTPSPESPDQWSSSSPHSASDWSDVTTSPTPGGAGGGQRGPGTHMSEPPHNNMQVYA

[6] = target: Pro-neuregulin-1, membrane-bound isoform (Homo sapiens) (UniProt Q02297); experiment: NRG1 binders on small-molecule microarrays, primary screen, psychiatric disease protein project, biochemical, small-molecule microarray, fluorescence 635/667 (AID 1075); settings: NRG1 binding, 635 nm fluorescence, higher = more signal;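 also: score combines 667 nm spot fluorescence with signal to noise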
Chain of Pro-neuregulin-1, membrane-bound isoform (Homo sapiens) (Q02297 whole entry, looked up, the tested form may be a part, canonical isoform): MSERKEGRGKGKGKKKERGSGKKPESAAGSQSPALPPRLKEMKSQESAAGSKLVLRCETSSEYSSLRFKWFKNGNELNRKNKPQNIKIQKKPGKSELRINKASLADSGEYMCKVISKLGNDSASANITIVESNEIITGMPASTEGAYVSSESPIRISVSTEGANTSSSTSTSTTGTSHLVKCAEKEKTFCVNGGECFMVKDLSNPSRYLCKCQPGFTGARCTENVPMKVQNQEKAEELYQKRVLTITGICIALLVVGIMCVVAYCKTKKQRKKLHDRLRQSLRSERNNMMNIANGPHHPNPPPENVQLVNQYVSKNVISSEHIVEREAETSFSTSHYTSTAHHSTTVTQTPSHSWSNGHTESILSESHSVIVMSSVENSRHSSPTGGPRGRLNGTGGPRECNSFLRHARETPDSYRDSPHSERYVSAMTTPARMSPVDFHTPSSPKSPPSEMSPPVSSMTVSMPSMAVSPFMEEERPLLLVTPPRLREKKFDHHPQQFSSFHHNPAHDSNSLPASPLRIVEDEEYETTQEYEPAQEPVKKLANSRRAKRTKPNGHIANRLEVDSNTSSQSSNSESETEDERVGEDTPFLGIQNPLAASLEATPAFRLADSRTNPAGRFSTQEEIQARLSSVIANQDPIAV

[7] = tested on: Neuregulin-1 EGF-like domain; experiment: binders of neuregulin-1 EGF-like domain, primary screen, biochemical, small-molecule microarray, 635 nm fluorescence (AID 1081); settings: small-molecule microarray binding, higher = more signal;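 also: binding of the protein to compounds printed on small-molecule microarray slides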
[8] = FRG1 promoter luciferase signal modulators, primary screen, FRG1 inhibition for FSHD, cell-based, C2C12 myotubes, firefly/Renilla luciferase, luminescence (AID 1084); settings: higher = more signal, called active from +8 up or from −8 down
[9] = binders of probe aFST on microarray, primary screen, stem cell growth factor project, biochemical, small-molecule microarray, fluorescence 635/667 (AID 1086); settings: higher = more signal;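 also: score merges 667 nm fluorescence with signal-to-noise of each printed compound spot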
[10] = binders of probe aHhip on microarray, primary screen, stem cell growth factor project, biochemical, small-molecule microarray, fluorescence 635/667 (AID 1087); settings: higher = more signal;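 also: score merges spot fluorescence at 667nm with spot signal to noise ratio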
[11] = tested on: PRMT1 (protein arginine N-methyltransferase 1); experiment: PRMT1 binders on small-molecule microarrays, primary screen, biochemical, small-molecule microarray, 635 nm fluorescence (AID 1088); settings: small-molecule microarray binding, higher = more signal;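 also: binding of Prmt1 protein to compounds spotted on small-molecule microarray slides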
[12] = yeast growth modulation, basal conditions, primary screen, YJM789 clinical isolate, OD600, 24 h (AID 1089);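 also: growth of clinical yeast isolate S. cerevisiae YJM 789 seeded 1000 cells per well; test concentration not given here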; settings: S. cerevisiae YJM789 growth, higher = more signal, called active from +8 up or from −8 down
[13] = fission yeast growth modulation, primary screen, strain 972, OD600, 24 h, no modulator (AID 1090);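 also: basal condition with compound alone and no growth modifier present; test concentration not given here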; settings: S. pombe 972 growth, higher = more signal, called active from +8 up or from −8 down
[14] = S. cerevisiae growth modulation with rapamycin, primary screen, strain BY4716, OD600, 96 h (AID 1091); settings: higher = more signal, called active from +8 up or from −8 down; also: test concentration not given here
[15] = target: Torsin-1A-interacting protein 2 (Homo sapiens) (UniProt Q8NFQ8); experiment: LULL1 binders on small-molecule microarray, primary screen, cell lysate, human LULL1 lysate, 635/667 nm fluorescence (AID 1092); settings: hLULL1 lysate binding, 635 nm fluorescence, higher = more signal;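 also: probe is lysate of COS7 cells overexpressing human LULL1; score merges per-feature 667 nm fluorescence with signal-to-noise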
Chain of Torsin-1A-interacting protein 2 (Homo sapiens) (Q8NFQ8 whole entry, looked up): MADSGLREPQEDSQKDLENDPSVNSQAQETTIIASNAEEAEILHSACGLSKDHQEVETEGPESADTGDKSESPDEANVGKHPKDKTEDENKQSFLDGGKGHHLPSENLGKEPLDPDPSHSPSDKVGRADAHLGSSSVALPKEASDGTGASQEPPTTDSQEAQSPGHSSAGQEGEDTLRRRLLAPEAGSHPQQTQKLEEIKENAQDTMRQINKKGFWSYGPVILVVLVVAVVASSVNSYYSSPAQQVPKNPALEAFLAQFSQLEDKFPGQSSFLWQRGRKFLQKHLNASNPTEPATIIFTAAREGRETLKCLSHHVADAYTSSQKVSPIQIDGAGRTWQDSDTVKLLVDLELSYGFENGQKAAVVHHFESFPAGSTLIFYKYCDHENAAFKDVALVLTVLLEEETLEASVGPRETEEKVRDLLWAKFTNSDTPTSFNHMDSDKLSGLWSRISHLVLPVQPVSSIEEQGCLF

[16] = E. coli growth modulation, two-sided OD650, primary screen, E. coli filamentation project, strain DRC41, 24 h (AID 1093); settings: OD650, 24 h, higher = more signal, called active from +8 up or from −8 down;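 also: MC1000 strain lacking acrAB efflux and sulA so SOS filamentation is blocked; test concentration not given here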
[17] = small-molecule microarray binders of probe aLefty2, primary screen, biochemical, biotinylated probe, 635/667 nm fluorescence (AID 1094); settings: higher = more signal;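 also: score merges spot fluorescence near 667 nm with spot signal-to-noise ratio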
[18] = tested on: Noggin (protein binding on small-molecule microarray); experiment: Noggin binders on small-molecule microarray, primary screen, biochemical, 635/667 nm fluorescence (AID 1095); settings: 635 nm fluorescence, higher = more signal;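 also: score merges 667 nm feature fluorescence with signal to noise over triplicate slides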
[19] = target: Neurogenic locus notch homolog protein 3 (Homo sapiens) (UniProt Q9UM47); experiment: NOTCH3 binders on small-molecule microarray, primary screen, biochemical, 635/667 nm fluorescence (AID 1096); settings: NOTCH3 binding, 635 nm fluorescence, higher = more signal
[20] = small-molecule microarray binders of probe aEGFR, primary screen, biochemical, biotinylated probe, 635/667 nm fluorescence (AID 1097); settings: higher = more signal;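 also: probe is a biotinylated anti-EGFR antibody binding compounds printed on slides; score combines fluorescence near 667 nm and signal to noise of each spot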

SMILES	composite z-score [1]	composite z-score [2]	composite z-score [3]	composite z-score [4]	composite z-score [5]	composite z-score [6]	composite z-score [7]	z-score [8]	composite z-score [9]	composite z-score [10]	composite z-score [11]	z-score [12]	z-score [13]	z-score [14]	composite z-score [15]	z-score [16]	composite z-score [17]	composite z-score [18]	composite z-score [19]	composite z-score [20]
Cc1ccc(S[C@]2(C(=O)NCc3ccccc3)CC(=O)N(Cc3cc(C(F)(F)F)cc(C(F)(F)F)c3)[C@@H]2c2ccc(CO)cc2I)cc1	0.436	-0.3	-0.0767	-1.03	-1.44	1.11	0.623	-0.452 (inactive)	-0.292	-0.132	-0.455	0.269 (inactive)	-2.56 (inactive)	0.49 (inactive)	0.742	-0.607 (inactive)	0.01	-1.71	-1.93	-0.3
O=C1C[C@@](C(=O)NCC(F)(F)F)(c2ccc([N+](=O)[O-])cc2)[C@@H](c2ccc(CO)cc2)N1CC12CC3CC(CC(C3)C1)C2	0.213	0.244	0.134	1.15	1.19	0.812	1.32	-2.42 (inactive)	0.724	0.914	1.55	0.263 (inactive)	-1.03 (inactive)	1.77 (inactive)	2.05	-0.49 (inactive)	0.426	1.26	0.614	0.751
C=C(C(=O)CC[C@H](OC(=O)c1ccccc1-c1ccccc1C(=O)O)c1ccccc1OCCO)C(C)C	-0.148	0.724	-0.163	0.782	0.393	0.61	1.18	-1.38 (inactive)	0.117	-0.0994	1.41	0.574 (inactive)	-0.788 (inactive)	-0.927 (inactive)	1.46	0.968 (inactive)	-0.199	0.695	0.257	-0.194
CCCC=C(CCC)[C@@H](NC(=O)CCc1ccccc1)c1ccc(C(F)(F)F)cc1	0.304	0.0979	0.0836	0.0199	1.53	1.51	0.969	-0.129 (inactive)	0.821	0.107	1.1	-0.296 (inactive)	-1.19 (inactive)	0.654 (inactive)	3.4	-0.604 (inactive)	0.201	0.0368	1.12	-0.0423
C=C(C)[C@@H]1CC=C(C(O)C2C=CC3C(=O)N(c4ccccc4)C(=O)C3N2Nc2ccc(C#N)cc2)CC1 (stereo not given in full)	-0.266	-0.278	0.169	0.783	1.65	1.81	1.33	-1.74 (inactive)	1.53	-0.112	1.54	0.188 (inactive)	0.369 (inactive)	4.16 (inactive)	3.33	-1.9 (inactive)	0.386	0.35	1.04	0.0717
COc1ccc(C(O)C2C=CC3C(=O)N(c4ccccc4)C(=O)C3N2Nc2ccccc2F)cc1 (stereo not given)	0.109	0.67	-0.0747	-0.0293	1.4	1.8	1.18	0.425 (inactive)	0.115	-0.0296	1.1	-0.228 (inactive)	0.575 (inactive)	-0.246 (inactive)	3.46	0.0902 (inactive)	0.183	0.164	0.842	-0.0678
CCCCCN1CC=CC23O[C@@H]4/C=C\CCC(C)OC(=O)C4[C@H]2C(=O)N(CCCCCCO)[C@@H]3C1=O (stereo not given in full)	-0.146	-0.355	-0.129	-0.248	-0.641	1.89	1.4	-0.0224 (inactive)	-0.183	-0.0994	0.523	0.735 (inactive)	0.157 (inactive)	-0.635 (inactive)	1.79	1.24 (inactive)	-0.119	0.296	0.109	-0.126
CN(C)CCCNC(=O)[C@@H]1c2ccccc2C(=O)N(C2CCCCC2)[C@H]1c1ccc(CO)cc1	-0.537	0.249	0.0036	0.577	1.57	1.59	1.41	-0.988 (inactive)	0.434	-0.131	1.55	0.154 (inactive)	-1.13 (inactive)	-1.02 (inactive)	3.08	0.37 (inactive)	-0.118	0.98	1.03	0.251
O=C1N[C@@H](Cc2ccccc2)C(=O)N2[C@@H]1C[C@@H](C(=O)O)[C@H]2c1ccc(O)cc1	0.106	0.726	-0.0773	0.473	0.0865	1.77	1.37	4.65 (inactive)	0.661	-0.257	1.19	-0.0447 (inactive)	-0.701 (inactive)	-0.54 (inactive)	2.41	1.54 (inactive)	0.391	1.5	1.11	0.335
C=CCC(OC(C)=O)[C@@H]1[C@@H](N(Cc2ccc(-c3ccccc3)cc2)C(=O)c2ccc(C)cc2)c2cc(OCCCO)ccc2N1C(=O)Cc1ccc2ccccc2c1 (stereo not given in full)	-0.377	-0.221	-0.107	0.0733	0.0573	-0.283	-0.422	-2.08 (inactive)	0.203	-0.134	0.543	-2.04 (inactive)	-0.71 (inactive)	-0.633 (inactive)	0.51	1.64 (inactive)	-0.0042	-0.0965	0.187	-0.126
C=C(/C(=C/C[C@@H](OC(C)=O)c1ccc(CO)o1)c1cc(C(=O)OC)ccc1OC)C(C)C	-0.245	-0.02	-0.076	0.938	1.18	1.18	1.21	-0.0698 (inactive)	-0.0417	-0.0618	0.864	1.06 (inactive)	-0.245 (inactive)	-0.0251 (inactive)	1.86	-0.0453 (inactive)	-0.0142	0.328	0.213	0.358
COc1ccc([Si](C)(C)[C@H]2[C@H](CC(=O)N3CCC[C@H]3CO)O[C@@]3(C(=O)N(Cc4ccc(N5CCC5=O)cc4)c4ccccc43)[C@@H]2C)cc1	-0.589	0.429	-0.0276	0.299	0.549	0.454	1.1	-4.59 (inactive)	0.485	-0.215	1.54	-0.647 (inactive)	-1.59 (inactive)	-1.31 (inactive)	2.42	0.13 (inactive)	-0.197	1.65	1.07	-0.0578
C=C[C@@H](C)[C@@H](OC(=O)Nc1ccc(SC)cc1)c1ccc(OCCO)cc1	0.004	0.81	0.0918	0.447	-0.202	1.41	1.26	10.5 (active)	0.051	0.0373	1.19	0.222 (inactive)	-1.58 (inactive)	-0.31 (inactive)	1.92	1.41 (inactive)	-0.106	0.172	0.194	0.0348
CC(C)C(CO)N1C(=O)[C@@H]2[C@H]3C(=O)OCC=C[C@H]3OC23C=CCN(C(C)(C)C)C(=O)[C@@H]13 (stereo not given in full)	-0.0718	-0.141	-0.155	-0.724	-0.456	-0.807	-1.03	-0.221 (inactive)	-0.346	-0.128	-0.0274	0.027 (inactive)	0.0191 (inactive)	0.754 (inactive)	-0.963	-0.7 (inactive)	-0.168	-0.122	-0.0022	-0.144
CN(C)C(=O)[C@@]1(Cc2ccccc2N=[N+]=[N-])N=C(c2ccc(OCCCO)cc2)O[C@H]1c1ccccc1	0.657	0.687	0.0282	0.359	1.63	1.2	1.32	-1.75 (inactive)	1.23	0.294	1.57	0.687 (inactive)	-4.17 (inactive)	1.23 (inactive)	3.38	0.1 (inactive)	0.58	-0.125	1.12	0.35
C=CC1c2cc(O)c(OC)cc2CCN1Cc1ccc([N+](=O)[O-])o1 (stereo not given)	0.29	0.381	-0.0156	0.673	1.12	1.64	1.09	-0.0303 (inactive)	0.457	0.245	-0.047	0.994 (inactive)	-0.61 (inactive)	0.757 (inactive)	2.77	0.694 (inactive)	0.0761	-0.273	0.606	0.0779
O=C(CS)NCCCCCCNC(=O)[C@@H]1C[C@@H]2C(=O)NCC(=O)N2[C@@H]1c1ccc(O)cc1	0.169	-0.0906	-0.157	-0.505	-0.918	-0.75	0.729	-1.15 (inactive)	-0.183	-0.0324	0.801	-2.07 (inactive)	0.172 (inactive)	-0.436 (inactive)	2.92	0.869 (inactive)	-0.0692	-0.728	-0.028	-0.218
C=C(/C(=C/C[C@H](OC(=O)c1ccncc1)c1cccc(OCCO)c1)c1cnc2ccccc2c1)C(C)C	0.0581	0.857	-0.0448	1.34	1.41	1.07	0.884	-2.64 (inactive)	0.157	0.0695	1.54	-25.3 (active)	-20.3 (active)	-4.3 (inactive)	1.21	-0.315 (inactive)	-0.115	1.85	1.07	-0.0578
COc1ccc(C(O)C2C=CC3C(=O)N(c4ccccc4)C(=O)C3N2Nc2ccccc2)cc1 (stereo not given)	-0.0234	0.316	0.142	0.979	1.66	1.93	1.31	-1.07 (inactive)	0.531	0.289	1.53	0.219 (inactive)	-0.24 (inactive)	0.211 (inactive)	3.6	-0.701 (inactive)	0.191	0.505	1.05	-0.0382
CCCCC=C[C@@H](NC(=O)c1ccccc1)c1ccccc1	0.277	0.241	0.0011	0.356	1.21	0.868	1.02	1.03 (inactive)	0.866	-0.206	1.04	0.409 (inactive)	0.336 (inactive)	0.889 (inactive)	3.51	-1.37 (inactive)	-0.0261	-0.328	1.09	0.0488
